HEK293 cAMP cs: qHTS Assay for Agonists of the Thyroid Stimulating Hormone Receptor: Activators of Intracellular cAMP Concentrations in Parental HEK 293; 73,000 compounds, 2.5% hits; Potency, µM (highest dose often 57.1 µM), for the others: top-dose activation, usual class: activators; AID 938, 2007; parental HEK293 CNG cAMP sensor, membrane potential fluorescence; note: % of control where 0% means no effect; nearly all actives have a fitted effect of over 55% in size
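Parental HEK 293 cells stably expressing a cAMP-gated CNG channel were loaded with membrane potential dye containing 100 uM RO 20-1724 for 60 min. Compound added for 30 min; depolarization read as fluorescence intensity at 590 nm.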
Tau filament bind: qHTS Assay for Tau Filament Binding; 71,000 compounds, 2% hits; Potency, µM (doses to about 57.1 µM), without a hit: at the highest dose activity change, negative = inhibition; recombinant tau filaments, thioflavin S fluorescence, 15 h; filaments grown with octadecylsulfate alongside compound;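 note: % is set by controls: 0 for no effect and ±100 for the full control effect; actives lower thioflavin S fluorescence by blocking filaments or displacing dye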
Target sequence (P10636 whole entry, looked up): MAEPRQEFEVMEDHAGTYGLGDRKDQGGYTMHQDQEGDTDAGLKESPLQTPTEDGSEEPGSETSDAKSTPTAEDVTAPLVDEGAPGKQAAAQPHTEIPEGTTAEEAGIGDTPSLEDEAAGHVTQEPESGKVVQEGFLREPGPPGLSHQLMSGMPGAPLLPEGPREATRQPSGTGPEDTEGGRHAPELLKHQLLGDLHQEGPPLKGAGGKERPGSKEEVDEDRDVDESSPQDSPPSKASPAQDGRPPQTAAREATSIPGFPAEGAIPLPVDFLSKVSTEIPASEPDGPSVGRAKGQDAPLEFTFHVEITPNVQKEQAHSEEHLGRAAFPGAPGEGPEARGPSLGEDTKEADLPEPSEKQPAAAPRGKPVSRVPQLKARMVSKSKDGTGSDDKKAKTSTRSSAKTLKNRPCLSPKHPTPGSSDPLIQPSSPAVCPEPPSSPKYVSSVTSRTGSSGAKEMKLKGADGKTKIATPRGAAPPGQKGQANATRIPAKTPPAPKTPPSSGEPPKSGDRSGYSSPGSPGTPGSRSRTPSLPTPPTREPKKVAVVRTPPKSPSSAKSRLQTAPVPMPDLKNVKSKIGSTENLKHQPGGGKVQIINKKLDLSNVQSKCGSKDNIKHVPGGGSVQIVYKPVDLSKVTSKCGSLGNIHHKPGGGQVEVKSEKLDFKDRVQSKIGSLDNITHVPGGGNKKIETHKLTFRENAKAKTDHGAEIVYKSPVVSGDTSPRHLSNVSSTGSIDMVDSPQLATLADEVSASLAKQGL
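Thioflavine S fluorescence (ex 450, em 510 nm) reports filaments formed from 1 uM human tau plus 30 uM ODS over 15 h at 37 C (10 mM HEPES pH 7.4, 100 mM NaCl, 5 mM DTT); compounds displacing dye or blocking filaments lower signal.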
CRE Fsk mod: Cell signaling CRE-BLA (Fsk stim) | AID 662, 2007 | Potency, µM (top dose mostly 38.2 µM), for the others: at the top dose activity change, negative = inhibition, hits mostly activators | CHO CRE-bla reporter (cAMP response element driving beta-lactamase), forskolin EC10, beta-lactamase ratio | 71,000 compounds, 2.5% hits; active = well fitted activation curve with a large enough effect in the signal ratio, with a control signal flat, not every such curve was filed as active; inconclusive = small, poorly fitted or top-dose-only effect, or effect the other way, or a change in a side signal; the % refers to the signal ratio; note: % of control where 0% means no effect
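Forskolin analogue NKH 477 at EC10 stimulated CRE-driven beta-lactamase in CHO cells alongside compound dilution series. Beta-lactamase was measured with CCF4, excitation 405 nm, emission ratio 460/530 nm.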
ERK AVP block: qHTS Assay for Inhibitors of the ERK Signaling Pathway using a Homogeneous Screening Assay. HEK293-V1b, vasopressin-stimulated pERK AlphaScreen. Potency, µM (titrated, usually from 57.5 µM), without a hit: at the top dose activity, negative = inhibition, most hits filed as inhibitors. 72,000 compounds, 0.99% hits; note: % is set by controls: 0 for no effect and ±100 for the full control effect; nearly all actives have a fitted effect of over 55% in size
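HEK293 cells stably expressing V1b receptor, seeded overnight in 1% FBS, were treated with compounds for 30 min at 37C, then stimulated 5 min with 25 nM vasopressin; phospho-ERK read by AlphaScreen SureFire after lysis.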
TSHR ag: qHTS Assay for Agonists of the Thyroid Stimulating Hormone Receptor. Thyrotropin receptor (Homo sapiens), P16473. 73,000 compounds, 0.48% hits. AID 926, 2007. Potency, µM (titrated, usually from 57.1 µM), for inactives: at the highest dose activation, most hits filed as activators. HEK293-CNG-TSHR cells (CNG channel as cAMP sensor), membrane potential dye, cAMP; active = well fitted activation curve with a large enough effect in the main read-out, with a control signal flat, not every such curve was filed as active; inconclusive = small, poorly fitted or top-dose-only effect, or a change in a side signal; inactive = no such curve, though single readings can be large or run the other way; % of control where 0% means no effect;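 note: the control signal comes from parental cells without the receptor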
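HEK 293 cells stably expressing TSHR and a cAMP-gated CNG channel; parental CNG-only cells as counterscreen. Cells preloaded 60 min with membrane potential dye plus 100 uM RO 20-1724, then compound 30 min; fluorescence read at 590 nm.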
Numbers without * were called inactive; ? = inconclusive; . = no result shown; [ ] = another dose, or the depositor's remark. This is a sample that favours compounds with a hit; in the whole collection about 7.4% have one here. Unless noted, calls come from the whole dose curve; as a rule, active = well fitted curve in the direction sought with a large enough effect; inconclusive = small, poorly fitted or top-dose-only effect, or another doubt; inactive = no such curve, though single readings can be large; an effect the other way counts as inactive or inconclusive. Potency is the fitted concentration of half-maximal effect.

SMILES	HEK293 cAMP cs	Tau filament bind	CRE Fsk mod	ERK AVP block	TSHR ag
COc1cccc(NC(=O)CSc2nc3n[nH]c(C)c3c(=N)n2-c2cccc(OC)c2)c1	7.9%	27.1%	2.51µM*	7.2%	5.6%
COC(=O)c1ccc2c(=O)[nH]c(CN3c4ccccc4CC3C)nc2c1 (configuration not stated)	-5.2%	?	?	20.5%	-6.1%
COc1nc(-c2ccccc2)ccc1-c1noc(COc2ccccc2)n1	31.6µM*	40.5%	?	48.1%	?
O=C(O)[C@H]1CC=CC[C@@H]1C(=O)Nc1cccc(O)c1	-2.4%[11.4 µM]	6.5%[11.4 µM]	0.6%[7.6 µM]	22.0%[11.5 µM]	-3.6%[11.4 µM]
O=C(c1cccc(C(=O)N2CCN(Cc3ccccc3)CC2)c1)N1CCN(Cc2ccccc2)CC1	1.26µM*	1.1%	-2.7%	?	?
CCc1ccc2nc(NC3=NCN(CCCN4CCOCC4)CN3)nc(C)c2c1	11.8%	27.9%	4.8%	-10.9%	-3.2%
CC(C)(C)CC(C)(C)c1ccc(O)c(C[N+](C)(C)[O-])c1	-1.3%[11.4 µM]	-3.4%[11.4 µM]	18.1%[7.6 µM]	-6.4%[11.5 µM]	2.4%[11.4 µM]
CCn1cc(C(=O)N2CCN(C(=O)c3ccco3)CC2)c2cc(OC)c(OC)cc2c1=O	-4.7%	-10.4%	10µM*	3.0%	-0.5%[11.4 µM]
Cc1nc(SCC(=O)N2CCN(C(=O)c3ccco3)CC2)c2c(C)c(C)sc2n1	?	17.5%	2µM*	10.9%	?
CC(=O)c1c(C(C)=O)c(C)n(-c2ccc(C(=O)O)cc2)c1C	5.3%	-10.7%	0.1%	-7.6%	-1.5%
Cc1onc(-c2ccccc2Cl)c1C(=O)Nc1ccc(-n2nncc2C(C)(C)C)cc1	?	25.1µM*	-8.1%	-7.7%	?
O=C(c1cc(C(F)(F)F)cc(C(F)(F)F)c1)N1CCC2(CCCN(c3ccccc3)C2)CC1	8.4%	-20.6%	17.1%	6.1%	-2.6%
Nc1nc(N)c(N=Nc2ccc(C(=O)O)c(O)c2)c(N)n1	10.5%[11.4 µM]	0.4%[11.4 µM]	?	20.9%[11.5 µM]	3.1%[11.4 µM]
CCNc1nc(N)c(C(=O)c2ccc(Cl)s2)s1	-8.5%	?	?	3.16µM*	-26.1%
Cn1c2ccccc2c2nnc(SCN3C(=O)c4ccccc4C3=O)nc21	10.3%	-2.0%	?	-22.0%	10.8%
Cc1cc(=O)oc2cc(O)c(CN(C)CC(=O)O)cc12	10.2%[11.4 µM]	-1.0%[11.4 µM]	18.0%[7.6 µM]	-0.3%[11.5 µM]	9.4%[11.4 µM]
CCC1C(C#N)=C(N)OC2=C1C(=O)CC(C)(C)C2 (configuration not stated)	-0.4%[11.4 µM]	-4.8%[11.4 µM]	?	17.1%	.
Cc1cccc2cc3ccc4ccccc4c3cc12	-4.0%[11.4 µM]	4.5%[11.4 µM]	-3.4%[7.6 µM]	-4.6%[11.5 µM]	9.6%[11.4 µM]
CCc1nc(N2CCC(C)CC2)c2oc3ccccc3c2n1	15.8µM*	22.9%	10µM*	19.9%	?
N[C@@H](C(=O)O)c1ccc(O)c(C(=O)O)c1	-0.2%	?	-13.2%	-13.6%	5.9%
C=CCn1c(SCC(=O)NCc2ccco2)nc2sc3c(c2c1=O)CCCCC3	?	19.6%	-2.4%	-21.2%	?
O=C(C1CCN(S(=O)(=O)c2cccc3cccnc23)CC1)N1CC=C(c2ccccc2)CC1	?	478.7%	?	25.1µM*	?
Cn1c(=O)[nH]c(=O)c2c1nc(Br)n2CCCSc1nc2ccccc2o1	?	-1.2%	10µM*	31.6µM*	?
c1ncc(-c2ccoc2)c(NC2CC2)n1	3.98µM*	65.9%	0.6%	-1.2%	?
O=C(O)c1ccc(Cl)cc1Cl	-0.6%	0.8%	-5.8%	4.4%	?
Cc1ccc(-c2nnn(CC(=O)N(Cc3cccs3)C(C(=O)NC(C)(C)C)c3ccco3)n2)o1 (configuration not stated)	1µM*	23.3%	?	-24.1%	?
COC(=O)[C@@]1(Cc2ccc(F)cc2)[C@H]2c3cc(C(=O)N(C)C)n(Cc4ccc(C)o4)c3C[C@H]2CN1C(=O)c1ccccc1	3.16µM*	-0.5%	1.1%	18.3%	?
N=C(N)SCc1cccc2c(=O)cc(-c3ccccc3)oc12	0.8%[11.4 µM]	-17.6%[11.4 µM]	15.1%[7.6 µM]	2.1%[11.5 µM]	2.3%[11.4 µM]

Assay outcomes as filed in PubChem BioAssay.
